Bioassay records from PubChem BioAssay.
DRD3 antagonist: antagonists of human D3 dopamine receptor. P35462. D3R cells, DiscoveRx beta-arrestin luminescence, antagonist mode; active compounds read low. max response, negative = inhibition, %. hit rate 2.5% among 360,000. AID 652054; in the data active = max response below about -50%; inconclusive = no clear call, values can overlap the other calls; note: % is set by controls: 0 for no effect and ±100 for the full control effect
Target sequence (P35462 whole entry, looked up): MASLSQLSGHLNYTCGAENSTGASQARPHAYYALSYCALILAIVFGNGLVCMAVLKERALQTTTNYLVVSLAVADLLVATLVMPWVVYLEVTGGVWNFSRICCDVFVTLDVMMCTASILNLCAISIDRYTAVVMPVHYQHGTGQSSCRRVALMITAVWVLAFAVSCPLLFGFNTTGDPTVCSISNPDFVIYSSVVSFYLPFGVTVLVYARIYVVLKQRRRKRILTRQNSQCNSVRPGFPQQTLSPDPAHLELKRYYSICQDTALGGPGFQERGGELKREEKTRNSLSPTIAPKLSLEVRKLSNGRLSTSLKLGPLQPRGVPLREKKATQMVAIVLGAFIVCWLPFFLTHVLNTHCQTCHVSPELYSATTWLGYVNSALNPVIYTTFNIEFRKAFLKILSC
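Cells plated overnight at 1500 cells/well, then exposed to library compounds with dopamine controls for 90 minutes at 37 degrees C. DiscoveRx reagent added for 30–60 minutes at room temperature; luminescence read, quantitative HTS format.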
D1 potentiator: potentiators of human D1 dopamine receptor. P21728. HEK293 TREx D1 cells, calcium flux, dopamine EC20 potentiation. potentiation, % at 10 µM. hit rate 0.036% among 360,000. AID 504651; in the data active = potentiation above about 30%; note: 0% is about no effect
D1 agonist: activates the human D1 dopamine receptor; hit rate 1% among 360,000; HEK293 T-REx D1 cells, calcium flux, agonist mode; P21728; activation, % at 2 µM; in the data active = activation above about 30%; note: 0% is about no effect
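Agonism was scored from calcium flux recorded over 180 s (1 read/s) after pintool compound addition, following a 10-cycle baseline. Cells were inducible force-coupled HEK293 TREx D1, plated overnight at 30 C and loaded with no-wash calcium dye.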
D1 antag: blocks dopamine activation of the human D1 receptor | AID 504652 | hit rate 3.2% among 360,000 | P21728 | activity change, negative = inhibition, % at 10 µM | HEK293 TREx D1 cells, calcium flux, dopamine EC80; active compounds read low; in the data active = activity change below about -30%; note: % is set by controls: 0 for no effect and ±100 for the full control effect
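Tetracycline-induced HEK293 Trex D1 cells, force-coupled to calcium, dye-loaded; compounds added and read 180 s, then EC80 dopamine added and calcium flux tracked kinetically another 180 s.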
D3 ag: D3 dopamine receptor (human) agonism; P35462; D3R DiscoveRx beta-arrestin cells, luminescence, 90 min; max activation, %; hit rate 0.58% among 410,000; in the data active = max activation above about 30%; note: 0% is about no effect
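Agonist mode: compounds and dopamine controls were applied to plated cells for 90 min at 37 degrees C after an overnight attachment at 1500 cells/well. Luminescent read-out followed 30 - 60 minutes at room temperature with DiscoveRx detection reagent.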
Numbers without * were called inactive; u = inconclusive; x = not tested or not shown; ! = repeats disagree. An excerpt weighted towards active compounds, which were near 6% of everything screened.

SMILES	DRD3 antagonist	D1 potentiator	D1 agonist	D1 antag	D3 ag
COc1ccc(OC)c(-c2cc(C(=O)Nc3ccc(C)c(C)c3)no2)c1	x	-2	5	-8	-25
CCOC(=O)c1c(C)[nH]c(C)c1S(=O)(=O)N1CCCC(C(=O)NCc2cccc(C)c2)C1 (stereo not drawn)	x	6	1	-4	3
CCc1ccc(OCCCC(=O)NCc2ccco2)cc1	-7	-4	-1	-7	3
C=CC[C@H](CC(=O)N(CCO)Cc1ccccc1)C(=O)N[C@@H](C)COC(=O)[C@H](CC=C)CC(=O)OC(C)(C)C	17	x	x	x	43*
CCCCCCCCCCCC(=O)NC(C(=O)OCC)C(O)c1cccc([N+](=O)[O-])c1 (stereo not drawn)	4	x	x	x	32*
O=C(Nc1cccnc1)c1cc2nc(C3CC3)cc(C(F)(F)F)n2n1	-22	-1	-1	-31*	7
O=C(C1CCN(S(=O)(=O)c2cnc[nH]2)CC1)N1CCn2c1nc1ccccc12	-118*	-4	6	-16	-36
CC(=O)Nc1ccc(NC(=O)c2ccccc2CCc2ccccc2)cc1	-3	-12	4	-31*	2
O=C(Nc1ccc(Cl)cc1)N(CCCN1CCOCC1)Cc1cccs1	-10	x	12	5	-11
Cc1ccc(NC(=O)Cn2cc(C(=O)C3CC3)c3ccccc32)cc1C	x	-2	4	-9	-12
CCOC(=O)Cn1cnc2c(cnn2-c2ccccc2)c1=O	17	-6	0	-1	0
CCn1c(CNc2cccc(Cl)c2)nnc1SCC(=O)OC1CCCCC1	11	-4	36*	-43*	-2
COCCNC(=O)c1ccc(C2SCC(=O)N2Cc2ccco2)cc1 (stereo not drawn)	-2	6	3	-8	1
COc1cccc(C(=O)COc2cccc(NC(=O)c3cccc([N+](=O)[O-])c3)c2)c1	-51*	-9	3	-25	14
O=C(NN1C(=O)c2ccccc2C1=O)c1ccncc1	-24	-4	6	-17	-8
COc1cc(/C=C2\SC(=S)N(NC(=O)c3ccc(O)c(OC)c3)C2=O)ccc1O	-75*	5	73*	26	-16
CCOc1ccc(Br)cc1CNCCSc1nnnn1-c1ccccc1	x	1	106*	-38*	-19
CC1CCN(CCCNC(=O)c2ccc(CSCc3cccc(Cl)c3)o2)CC1	-62*	-1	20	-5	-60
O=S(=O)(c1cccc(Cl)c1)c1nnn2c1nc(NC1CCCC1)c1sccc12	x	-8	6	-72*	8
CCOc1ccc(NC(=O)c2ccc(F)c(S(=O)(=O)NCc3ccc4c(c3)OCO4)c2)cc1	x	0	4	-34*	9
CCn1nc(C)c(CNC(=O)c2cc(COc3ccccc3SC)on2)c1C	-4	0	12	-49*	-6
Cc1ccc(Cl)cc1N1CCN(C(=O)COCc2cc(-c3ccc4c(c3)OCO4)on2)CC1	x	-3	3	10	8
CC1Cc2cc(S(=O)(=O)N(C)c3ccc(Br)cc3)ccc2N1C(=O)C1CC1 (stereo not drawn)	x	-4	12	-26	-1
C1COCCNCCOCCOCCN1	-92*	5	2	-8	1
Cc1ccc(C(CNS(=O)(=O)c2ccc(Cl)cc2)N2CCN(C)CC2)cc1 (stereo not drawn)	-16	-10	43*	-34*	-11
SMILES	DRD3 antagonist	D1 potentiator	D1 agonist	D1 antag	D3 ag
O=C(Nc1ccc(S(=O)(=O)N2CCN(Cc3ccccc3)CC2)cc1)c1cnccn1	9	-3	13	-36*	-3
Cc1ccc2c(c1)c(=O)c1ccccc1n2CCCC(=O)Nc1cc(Cl)ccc1C	x	3	0	-9	14
O=C(CNC(=O)c1ccc(C(F)(F)F)cc1)OC(C(=O)Nc1cc(C(F)(F)F)ccc1Cl)c1ccccc1 (stereo not drawn)	x	-1	7	-12	x
Cc1cn2c(=O)cc(COC(=O)COc3ccc(F)cc3)nc2s1	x	-5	5	-18	2
CC(C)CC(=O)NC(NC(=S)Nc1sc2c(c1C#N)CCCC2)C(Cl)(Cl)Cl (stereo not drawn)	-83*	-7	13	-32*	-5
O=C(NCc1ccccc1)C(c1cccnc1)N(C(=O)c1csnn1)c1ccccc1 (stereo not drawn)	-1	-6	3	-3	10
COc1ccc(C(O)c2ncc(-c3cccc4ccccc34)[nH]2)cc1F (stereo not drawn)	12	x	x	x	-1
CC1=NOC(=O)/C1=C\c1ccc(-c2ccc(Cl)c(C(=O)O)c2)o1	-8	-7	1	0	5
CCC(=O)Nc1ccc(N2CCN(Cc3ccccc3F)CC2)cc1	u	1	3	-10	-3
C=CC[C@H](CC(=O)N(CCO)Cc1ccccc1)C(=O)N[C@H](C)COC(=O)[C@@H](CC=C)Cc1ccc(F)cc1	24	x	x	x	7
OC(COc1ccccc1)CN1CCOCC1 (stereo not drawn)	13	0	-1	-16	11
Cc1ccc(NC(=O)C2CCCN2S(=O)(=O)c2ccc(F)cc2)c(C)c1 (stereo not drawn)	12	-9	-5	-10	-4
Cc1ccc(SCc2cc(=O)[nH]c(SCC(=O)Nc3cc(Cl)ccc3Cl)n2)cc1	-18	7	-3	-34*	8
C/C(=N\Nc1ccccc1[N+](=O)[O-])c1ccc(N2CCOCC2)cc1	-5	9	2	-9	-4
CCCCCC(C)N (stereo not drawn)	x	x	x	x	3
Cc1ccc(CN(Cc2ccco2)C(=S)NCC(=O)NCc2cccnc2)cc1	-3	8	-1	8	3
Cc1ccc(NC(=O)[C@H](NC(=O)[C@@H]2Cc3ccccc3CN2)c2ccccc2)c(C)c1	-23	2	1	9	0
COc1ccccc1NC(=O)CC1C(=O)NCCN1C(=O)Nc1ccc(Cl)c(Cl)c1 (stereo not drawn)	-4	-5	4	-30*	-5
C[C@@H](CSc1ccccc1)CN1CC[C@H](NC(=O)OCc2ccccc2)CCC1=O	23	-11	5	-13	5
COCCNC(=O)C1(C)CCCN(Cc2cc3ccccc3o2)C1 (stereo not drawn)	0	x	x	x	-7
CC(=O)c1cccc(NS(=O)(=O)c2ccc3[nH]c4c(c3c2)CCCCCC4)c1	x	-3	1	4	5
CCOC(=O)c1ccc(CC(=O)c2ccc(O)cc2O)o1	29	-3	0	3	32*
Cc1ccc(NC(=O)NCCc2c(C)nn(C)c2C)cc1Cl	x	2	1	-8	-8
CC(C)(C)C(=O)NC(=S)NNC(=O)c1sc2ccccc2c1Cl	1	56*	446*	46	-8
